Only some compounds are listed: those with a hit (about 9.8% of all), similar ones and a draw of the others.
HPGD block – blocks human HPGD enzyme activity; P15428; purified HPGD, NADH fluorescence kinetic, PGE2 substrate; Potency, µM, inactives show top-dose activity change, negative = inhibition, usual class: inhibitors; hit rate 4.3% among 150,000; further: potency means the concentration at half of the fitted maximal effect; on the % scale 0 is the no-effect control and ±100 the full control effect
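NADH formation kinetics: reaction with 30 uM PGE2 and 1 mM NAD+ (final), 20 nM enzyme, Tris-HCl pH 8 with Tween 20, after 15 min compound preincubation at room temperature. Fluorescence change, last versus first of five reads.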
HTT cytoprotect – Huntington cell model cytoprotection by ATP luminescence. AID 1471. Potency, µM (top dose mostly 56.4 µM), without a hit: cytoprotection (ATP increase), usual class: activators. PC12 HTT-Q103 induced, cytoprotection, ATP luminescence, 40 h. hit rate 0.14% among 230,000; active means well fitted curve in the direction sought with a large enough effect; inconclusive means small, poorly fitted or top-dose-only effect, or another doubt; inactive means no such curve, though single readings can be large; an effect the other way counts as inactive or inconclusive; further: potency means the concentration at half of the fitted maximal effect; % of control where 0% means no effect; nearly all actives have a fitted effect of over 45% in size
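Stable PC12 Q103-GFP cells in serum-supplemented, phenol red-free DMEM; induction by tebufenozide at 100 nM final; compound dose series; cell viability quantified luminescently from ATP.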
ALDH1A1 block – ALDH1A1 (human) enzyme inhibition; AID 1030; P00352; Potency, µM (titrated, usually from 75.3 µM), inactives show at the top dose activity, negative = inhibition, most hits filed as inhibitors; hit rate 7.3% among 220,000; Purified ALDH1A1, NADH fluorescence, propionaldehyde substrate;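 further: potency means the concentration at half of the fitted maximal effect; plate controls were no enzyme wells and a reference inhibitor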
CBFb RUNX1 block – CBF-beta/RUNX1 interaction disruption; AlphaScreen CBFb-His/RUNX1-biotin binding, biochemical; Potency, µM (top dose mostly 59.8 µM), for inactives: top-dose activity, negative = inhibition, usual class: inhibitors; 230,000 tested, under 10 active; AID 1477; active means well fitted curve in the direction sought with a large enough effect; inconclusive means small, poorly fitted or top-dose-only effect, or another doubt; inactive means no such curve, though single readings can be large; an effect the other way counts as inactive or inconclusive; further: % of control where 0% means no effect
Target sequence (Q01196 whole entry, looked up): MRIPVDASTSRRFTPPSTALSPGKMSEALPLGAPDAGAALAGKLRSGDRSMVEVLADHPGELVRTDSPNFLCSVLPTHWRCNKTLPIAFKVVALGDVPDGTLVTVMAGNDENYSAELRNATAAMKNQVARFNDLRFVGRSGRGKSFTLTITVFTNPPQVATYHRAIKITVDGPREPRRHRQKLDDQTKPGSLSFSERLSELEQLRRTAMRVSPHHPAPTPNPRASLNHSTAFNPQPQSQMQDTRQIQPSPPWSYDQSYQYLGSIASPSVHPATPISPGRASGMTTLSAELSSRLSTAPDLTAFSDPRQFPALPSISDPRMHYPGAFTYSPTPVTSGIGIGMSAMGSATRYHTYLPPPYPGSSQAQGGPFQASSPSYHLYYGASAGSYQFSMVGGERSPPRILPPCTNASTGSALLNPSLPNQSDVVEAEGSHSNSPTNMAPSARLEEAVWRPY
Target sequence (Q13951 whole entry, looked up): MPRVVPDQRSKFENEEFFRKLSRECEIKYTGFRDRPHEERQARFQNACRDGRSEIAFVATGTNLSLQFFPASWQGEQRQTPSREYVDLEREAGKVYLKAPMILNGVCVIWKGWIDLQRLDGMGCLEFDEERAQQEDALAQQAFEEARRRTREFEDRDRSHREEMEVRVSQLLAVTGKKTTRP
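Read-out: AlphaScreen. Format: His-CBF-beta with biotinylated RUNX1 (30 nM each) preincubated 20 min, compound 15 min, Ni-chelate plus streptavidin beads 90 min; room temperature throughout.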
KDM4E inh – JMJD2E (human) inhibition; Potency, µM (titrated, usually from 57.1 µM), for the others: at the top dose activity change, negative = inhibition, actives largely listed as inhibitors; AID 2147; JMJD2E catalytic domain, FDH-coupled NADH fluorescence (FDH is formaldehyde dehydrogenase); B2RXH2; hit rate 1.6% among 230,000;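 further: potency means the concentration at half of the fitted maximal effect; 0% = wells with enzyme and -100% = buffer wells without enzyme; nearly all actives have a fitted effect of over 50% in size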
HTT aggregate – inhibitors of mutant huntingtin aggregate formation in PC12 cells; PC12 HttQ103-GFP aggregates, Acumen cytometry, 40 h; AID 1688; Potency, µM (doses to about 46.1 µM), inactives show at the top dose activity change, negative = inhibition, usual class: inhibitors; hit rate 1.1% among 220,000; active means well fitted curve in the direction sought with a large enough effect; inconclusive means small, poorly fitted or top-dose-only effect, or another doubt; inactive means no such curve, though single readings can be large; an effect the other way counts as inactive or inconclusive; further: potency means the concentration at half of the fitted maximal effect; on the % scale 0 is the no-effect control and ±100 the full control effect; nearly all actives have a fitted effect of over 60% in size
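Aggregate formation scored by laser-scanning cytometer (488 excitation, 500–530 emission) in lysed PC12 cells expressing Q103-GFP after 100 nM tebufenozide induction; library tested in dose series, with ATPLite reagent added in the multiplex.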
* hit, by the source's call; ? = inconclusive; . = no result given; [ ] = another dose, or the depositor's remark. Unless noted, the call rests on the fitted dose curve; in most records, active means well fitted inhibition curve with a large enough effect (not every such curve was filed as active); inconclusive means small, poorly fitted or top-dose-only effect, or another doubt; inactive means no such curve, though single readings can be large or run the other way.

SMILES	HPGD block	HTT cytoprotect	ALDH1A1 block	CBFb RUNX1 block	KDM4E inh	HTT aggregate
O=C(CSc1ncn[nH]1)CSc1ncn[nH]1	.	6%	-4%	11%	3.5µM*	-27%
CC1CCCCC1NC(=O)C1CCN(C(=O)c2sccc2-n2cccc2)CC1 (stereo not given)	-11%	0%	1.1µM*	2%	12%	1%
O=C(CN1CCCCCC1)Nc1ccc(Br)cc1	-6%	-18%	10%	0%	-7%	-13%
COc1cc([N+](=O)[O-])cc(/C=N/NC(=O)Cn2nc(C)cc2C)c1O	.	-2%[10 µM]	.	?	7.1µM*	4%[9.22 µM]
CCOC(=O)c1sc(/N=C/N(C)C)c(C(=O)OCC)c1C	-12%	-9%	1%	0%	9%	-6%
COc1cccc(/C=N/n2c(-c3cc(C)[nH]n3)n[nH]c2=S)c1OC	.	-6%[10 µM]	.	2%	7%	-15%[9.22 µM]
COc1cc(C(=S)N2CCN(c3cccc(Cl)c3)CC2)ccc1O	.	12%[10 µM]	3.5µM*	-18%	?	3%[9.22 µM]
Cc1ccc(OCC(=O)N2CCN(c3nnc(-c4ccc(C)cc4)c4ccccc34)CC2)cc1	-16%	-84%	14µM*	-17%	-9%	3%[9.22 µM]
C#CCN1C(C)=C(C(=O)OC)[C@@H](c2cccc([N+](=O)[O-])c2)C(C(=O)OCC)=C1C	.	-9%[1.9 µM]	.	.	.	.
CNC(=O)NNC(=O)c1onc(-c2c(Cl)cccc2Cl)c1C(=O)OC	.	2%[10 µM]	.	5%	1%	34%[9.22 µM]
CCOC(=O)C1C(C(=O)NN)C1C(=O)Nc1ccccc1 (stereo not given)	.	3%[10 µM]	-5%	-17%	64%	-3%
COc1ccccc1NS(=O)(=O)c1cccc(NC(=O)c2cc3ccccc3oc2=O)c1	.	-16%[10 µM]	-1%	-1%	-7%	4%
Cc1ccc2[nH]c(=O)c(CN(Cc3cccs3)Cc3nnnn3Cc3ccccc3)cc2c1	?	-68%	14µM*	-12%	?	1%[9.22 µM]
N#Cc1c(Cl)cccc1N1CCC(C(N)=O)CC1	.	13%[10 µM]	.	-8%	1%	-5%[9.22 µM]
CCn1c(SCC(=O)NCC2CCCO2)nnc1-c1c[nH]c2ccccc12 (stereo not given)	32µM*	6%[0.074 µM]	-19%	10%	-7%	11%
CN(C)c1ccc(-c2nc(NCc3cccnc3)c3ccccc3n2)cc1	?	-108%	?	.	?	.
CC(C)NC(=O)CN1C(=O)C(=O)c2ccccc21	-11%	14%[10 µM]	-5%	14%	2%	10%
COc1ccc(C2CC(c3ccc(Br)cc3)=NN2C(=S)Nc2ccccc2)cc1 (stereo not given)	.	.	11µM*	-6%	-6%	2%
CCn1c2ccccc2c2cc(/C=N/n3cn[nH]c3=S)ccc21	16µM*	-26%	22µM*	-13%	?	-13%
Cc1onc(-c2ccccc2Cl)c1C(=O)Nc1cccnc1	-14%	0%[10 µM]	22µM*	7%	-8%	1%
Cc1nn(Cc2nnc(SCC(=O)Nc3ccc(Cl)cc3)n2C)c(C)c1[N+](=O)[O-]	.	-3%[10 µM]	.	-6%	-3%	-18%[9.22 µM]
CC1CC(C)CN(C(=O)COC(=O)c2cc3ccccc3cc2O)C1 (stereo not given)	-23%	17%[10 µM]	-6%	11%	-8%	-1%
Cn1c(=O)[nH]c(=O)c2c1nc(CN1CCN(c3ccc(F)cc3)CC1)n2CCCc1ccccc1	-8%	-40%	3%	-1%	3%	9%
C=CCn1c(Cc2cccc3ccccc23)n[nH]c1=S	28µM*	21%[10 µM]	-8%	-4%	-3%	15%
CCN(CC)c1ccc(C=C2C(=O)OC3(CCCC3)OC2=O)cc1	?	?	0.71µM*	1%	-12%	1%
SMILES	HPGD block	HTT cytoprotect	ALDH1A1 block	CBFb RUNX1 block	KDM4E inh	HTT aggregate
C/C(=N\NC(=O)c1ccccc1)c1ccc(N2CCCCC2)cc1	-4%	.	-8%	8%	-7%	-7%
CCN(CC)c1ccc(NC(=O)COc2ccccc2C#N)cc1S(=O)(=O)Nc1ccccc1OC	3.5µM*	28%[10 µM]	-9%	0%	3%	1%
Cc1cc(=O)oc(C)c1C(=O)NCc1ccccc1	-6%	2%	4%	-2%	-2%	11%
CCN(CC)c1ccc(S(=O)(=O)Nc2cc(Cl)ccc2Cl)cc1NC(=S)NC(=O)C1CCCC1	-30%	-9%[10 µM]	22µM*	-1%	-6%	-31%
Cc1cc(C)cc(NC(=O)C2CCCN(c3nc(C)cc(C)n3)C2)c1 (stereo not given)	-1%	5%	1%	-1%	-1%	7%
COC(=O)/C(=N/Nc1ccccc1C)Sc1nnc(C(O)c2ccccc2)n1-c1ccccc1 (stereo not given)	32µM*	-40%[10 µM]	-5%	-11%	-1%	20%
CS(=O)(=O)N1CCC2(CC1)CN(C(=O)Nc1ccccc1)C2	-7%	-31%	6%	.	.	.
O=[N+]([O-])c1ccc(Cl)c2cccnc12	.	-12%	18µM*	7%	3%	-2%
CN(C)c1ccc(C2N3CC4(C)CN2CC(C)(C3)C4O)cc1 (stereo not given)	-24%	-18%	0.89µM*	1%	?	-15%
CCCCn1c(=O)c(-[n+]2ccccc2)c([O-])c2ccccc21	-11%	12%	14µM*	-1%	-1%	8%[9.22 µM]
NC(=O)c1c(NC(=O)CCCn2cnc([N+](=O)[O-])n2)sc2c1CCCC2	.	.	1.6µM*	-10%	-25%	19%
O=C(O)C(Cc1cc(I)c(O)c(I)c1)c1ccccc1 (stereo not given)	.	?	.	.	.	20%
CCc1cccc(NC(=O)CSc2nc3c(c(=O)[nH]2)CCCC3)c1	10µM*	.	3%	4%	-6%	-17%
COc1ccccc1-c1ccc2ncnc(N(C)Cc3ccco3)c2c1	.	-85%	-13%	.	.	.
C/C(=N\Nc1ccc(F)cc1F)c1ccc(F)cc1	-7%	5%	?	-3%	-5%	4%
CN1CCN(C(=O)c2cc3nc(-c4ccccc4)cc(C(F)(F)F)n3n2)CC1	10µM*	5%[0.074 µM]	-5%	1%	?	-18%

High-throughput results as filed in PubChem.
